In PubChem BioAssay (EPA / NIEHS) one finds AC50 and outcome data, which are given here for eleven compounds.

Each structure is given as a SMILES string. “And” between values parts separate entries of the source, which are not always exact repeats. Equal values may be shown once. Inconclusive results are not listed. A structure can be active in one record and inactive in another. The source made the active and inactive calls. The calls were made as follows, unless noted: active = hit-call score of the fitted dose curve at least 0.9, where 1 is the maximum; inconclusive = response in the unintended direction; inactive = score below 0.9.

Read-out in assay [1]: solute carrier (SLCO1B1), SLCO1B1 (gene 10599)
The assay can be described thus: LTEA_HepaRG_SLCO1B1: Life Technologies and Expression Analysis (LTEA) Assay for solute carrier (SLCO1B1) using HepaRG (AID 2283530; active = hit-call score of the fitted dose curve at least 0.9, where 1 is the maximum; inactive = score below 0.9). The following applies: mRNA level, 48 h; actives raise or lower the signal. In short, it runs like this:
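SLCO1B1 transcript read by qRT-PCR (Fluidigm arrays), normalized to three housekeeping genes, after 48 h chemical exposure of HepaRG cells; bidirectional concentration-response fitting versus 0.5% DMSO baseline. Eight-point half-log series, maximum 100 uM.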

Read-out in assay [2]: sulfotransferase 2A1 (SULT2A1), SULT2A1 (gene 6822)
The assay can be described thus: LTEA_HepaRG_SULT2A1: Life Technologies and Expression Analysis (LTEA) Assay for sulfotransferase 2A1 (SULT2A1) using HepaRG (AID 2283531; active = hit-call score of the fitted dose curve at least 0.9, where 1 is the maximum; inactive = score below 0.9). The following applies: mRNA level, 48 h; actives raise or lower the signal. In short, it runs like this:
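HepaRG, 48 h chemical exposure, 8-pt half-log curve from 100 uM in 0.5% DMSO, duplicates. Readout: TaqMan qRT-PCR of SULT2A1 mRNA, housekeeping-normalized. Bidirectional fit vs DMSO baseline.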

Read-out in assay [3]: Transforming Growth Factor (TGFA), TGFA (gene 7039)
The assay can be described thus: LTEA_HepaRG_TGFA: Life Technologies and Expression Analysis (LTEA) Assay for Transforming Growth Factor (TGFA) using HepaRG (AID 2283532; active = hit-call score of the fitted dose curve at least 0.9, where 1 is the maximum; inactive = score below 0.9). The following applies: mRNA level, 48 h; actives raise or lower the signal. Summed up:
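qRT-PCR read-out of TGFA transcript, normalized to three housekeeping genes, fitted bidirectionally against 0.5% DMSO baseline. Human HepaRG cultures received chemicals for 48 h at eight half-log concentrations, top 100 uM.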

Read-out in assay [4]: Transforming Growth Factor (TGFB1), TGFB1 (gene 7040)
The assay can be described thus: LTEA_HepaRG_TGFB1: Life Technologies and Expression Analysis (LTEA) Assay for Transforming Growth Factor (TGFB1) Transporter using HepaRG (AID 2283533; active = hit-call score of the fitted dose curve at least 0.9, where 1 is the maximum; inactive = score below 0.9). The following applies: mRNA level, 48 h; actives raise or lower the signal. Summed up:
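qRT-PCR readout of TGFB1 transcript in HepaRG lysates, normalized to three housekeeping genes; gain or loss of signal fitted relative to 0.5% DMSO vehicle. Exposure: 48 h, 8-point curve from 100 uM, duplicate wells.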

Read-out in assay [5]: TIMP1, TIMP1 (gene 7076)
The assay can be described thus: LTEA_HepaRG_TIMP1: Life Technologies and Expression Analysis (LTEA) Assay for TIMP1 using HepaRG (AID 2283534; active = hit-call score of the fitted dose curve at least 0.9, where 1 is the maximum; inactive = score below 0.9). The following applies: mRNA level, 48 h; actives raise or lower the signal. In short, it runs like this: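 HepaRG, 48 h exposure, 8-pt half-log series from 100 uM in 0.5% DMSO, duplicates; TIMP1 transcript by Fluidigm qRT-PCR, housekeeping-normalized; bidirectional curve fit vs DMSO baseline.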

Read-out in assay [6]: Tumor necrosis factor receptor 1 (TNFRSF1A), TNFRSF1A (gene 7132)
The assay can be described thus: LTEA_HepaRG_TNFRSF1A: Life Technologies and Expression Analysis (LTEA) Assay for Tumor necrosis factor receptor 1 (TNFRSF1A) using HepaRG (AID 2283535; active = hit-call score of the fitted dose curve at least 0.9, where 1 is the maximum; inactive = score below 0.9). The following applies: mRNA level, 48 h; actives raise or lower the signal. In short, it runs like this:
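HepaRG, 48 h plating then 48 h chemical exposure, serum-free induction media; 8-pt CRC from 100 uM, half-log, 0.5% DMSO vehicle, duplicates. Readout: TaqMan qRT-PCR (Fluidigm), housekeeping-gene normalized; bidirectional fit vs DMSO.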

Read-out in assay [7]: Thyroid Hormone Responsive (THRSP), THRSP (gene 7069)
The assay can be described thus: LTEA_HepaRG_THRSP: Life Technologies and Expression Analysis (LTEA) Assay for Thyroid Hormone Responsive (THRSP) using HepaRG (AID 2283536; active = hit-call score of the fitted dose curve at least 0.9, where 1 is the maximum; inactive = score below 0.9). The following applies: mRNA level, 48 h; actives raise or lower the signal. In short, it runs like this:
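qRT-PCR read-out (Fluidigm TaqMan), housekeeping-normalized (ACTB/GAPDH/POLR2A). HepaRG, 48 h chemical exposure, 8-pt half-log series from 100 uM in 0.5% DMSO, duplicates. Bidirectional curve fit vs 0.5% DMSO baseline.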

Read-out in assay [8]: Cellular tumor antigen p53 (Homo sapiens) (UniProt P04637)
The assay can be described thus: LTEA_HepaRG_TP53: Life Technologies and Expression Analysis (LTEA) Assay for Tumor Protein P53 (TP53) using HepaRG (AID 2283537; active = hit-call score of the fitted dose curve at least 0.9, where 1 is the maximum; inactive = score below 0.9). The following applies: mRNA level, 48 h; actives raise or lower the signal. Summed up: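 Gain or loss of TP53 mRNA signal is scored relative to 0.5% DMSO after 48 h chemical treatment of HepaRG liver cells, tested in duplicate at eight half-log concentrations up to 100 uM.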

Assay [9] in a line: LTEA_HepaRG_LDH_cytotoxicity: Cytotoxicity Assessment in the Life Technologies and Expression Analysis (LTEA) Assay (AID 2283563).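 As to AC50: LDH activity released into spent culture medium as a marker of cell death.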 In short, it runs like this:
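HepaRG (human liver line), 48 h exposure, 8-pt half-log series from 100 uM, 0.5% DMSO vehicle, duplicates. Read-out: LDH in spent medium. Positive-direction fit vs DMSO baseline.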

Assay [10] can be described thus: ATG_XTT_Cytotoxicity: Cytotoxicity Assessment in the Attagene TRANS-FACTORIAL HepG2 Assay (AID 2283584). Summed up: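 XTT readout of cell number in transfected HepG2 cells, 24 h post-dosing; DMSO serves as negative control and baseline, with activity taken as loss of viability signal.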
A short description of assay [11]: TOX21_p53_BLA_p2_viability: Viability Assessment in the Tox21 HCT-116 p53 Agonism Beta-lactamase Assay, Phase 2 (AID 2283591).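 Also: actives lower the ATP signal meaning cytotoxicity.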 In short, it runs like this:
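HCT116 p53-bla cells, 4000/well, dosed after 5 h plating (217-fold dilution of DMSO stocks) and incubated 16 h at 37C. Viability taken as cellular ATP by CellTiter-Glo luminescence after 30 min RT; signal loss marks cytotoxicity.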

Assay [12] addresses Cellular tumor antigen p53 (Homo sapiens) (UniProt P04637). The assay can be described thus: TOX21_p53_BLA_p2_ratio: Tox21 HCT-116 p53 Agonism Beta-lactamase Assay, Ratio, Phase 2 (AID 2283592). Summed up: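 Readout: blue/green (460/530 nm) FRET emission ratio after 2 h CCF4-AM loading at room temperature, excitation 405 nm. HCT116 p53 bla cells, 16 h compound exposure at 37C, 5% CO2; agonist direction fitted against DMSO baseline.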

Assay [13] in a line: TOX21_p53_BLA_p3_viability: Viability Assessment in the Tox21 HCT-116 p53 Agonism Beta-lactamase Assay, Phase 3 (AID 2283593).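 Also: cells exposed to compound for 16 h before reading.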 In short, it runs like this:
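HCT116 cells, 4000/well, dosed 5 h after plating by pin transfer (217-fold dilution from DMSO stock) and incubated 16 h at 37C, 5% CO2. Viability read as ATP luminescence with CellTiter-Glo after 30 min at room temperature.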

The target in assay [14] is Cellular tumor antigen p53 (Homo sapiens) (UniProt P04637). The assay can be described thus: TOX21_p53_BLA_p3_ratio: Tox21 HCT-116 p53 Agonism Beta-lactamase Assay, Ratio, Phase 3 (AID 2283596). Summed up:
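Cells were seeded at 4000/well, rested 5 h at 37C, then dosed with DMSO compound solutions (217-fold dilution) for 16 h. CCF4-AM substrate was loaded for 2 h at room temperature, and the 460/530 nm emission ratio was fitted for gain of signal versus DMSO.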

Assay [15] shares this target. The assay can be described thus: TOX21_p53_BLA_p5_ratio: Tox21 HCT-116 p53 Agonism Beta-lactamase Assay, Ratio, Phase 5 (AID 2283599). In short, it runs like this:
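HCT-116 p53-bla cells (4000/well) plated 5 h, dosed with compound (217-fold DMSO dilution) for 16 h at 37 C; CCF4-AM substrate 2 h at room temperature. Activity is the 460/530 nm emission ratio (405 nm excitation), fitted in gain-of-signal direction versus DMSO.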

Assay [16] in a line: TOX21_p53_BLA_p5_viability: Viability Assessment in the Tox21 HCT-116 p53 Agonism Beta-lactamase Assay, Phase 5 (AID 2283600). Summed up: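 ATP luminescence (CellTiter-Glo, 30 min, RT) served as the viability read-out, with loss of signal indicating cytotoxicity. Compounds in DMSO were pinned at a 217-fold dilution onto 4000 cells/well and incubated 16 h, 37C.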
In assay [17] the target is Cellular tumor antigen p53 (Homo sapiens) (UniProt P04637). The assay can be described thus: TOX21_p53_BLA_p4_ratio: Tox21 HCT-116 p53 Agonism Beta-lactamase Assay, Ratio, Phase 4 (AID 2283601). Summed up: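 HCT-116 p53 beta-lactamase reporter cells (4000/well) preincubated 5 h, then compound (217-fold dilution of DMSO stock) for 16 h at 37C. CCF4-AM substrate added 2 h at room temperature; 460/530 nm emission ratio fitted upward versus DMSO.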

A short description of assay [18]: Tanguay_ZF_120hpf_MORT_legacy: (Legacy) Oregon State University Tanguay Lab 120 Hour Post-fertilization zebrafish Assay for Mortality (AID 2283633). Summed up: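 Brightfield scoring of embryo death (binary) at 24 and 120 hpf; static exposure 6–120 hpf, 28C, sealed and foil-covered. Pronase-dechorionated 5D wild-type larvae, single embryo per well. DMSO 0.64% v/v; trimethyltin chloride 5uM positive control.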

Assay [19] in a line: Tanguay_ZF_120hpf_YSE_legacy: (Legacy) Oregon State University Tanguay Lab 120 Hour Post-fertilization zebrafish Assay for Yolk Sac Edema (AID 2283634).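 As to AC50: actives raise the incidence of yolk sac edema above the DMSO baseline.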 In short, it runs like this:
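Binary brightfield scoring of yolk sac edema at 120 hpf; DMSO baseline, gain-of-signal fitting. Dechorionated 5D larvae, one per well, static exposure 6–120 hpf, 28C, 0.64% DMSO. Dead embryos not scored.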

Sequence of Cellular tumor antigen p53 (Homo sapiens) (P04637 whole entry, looked up): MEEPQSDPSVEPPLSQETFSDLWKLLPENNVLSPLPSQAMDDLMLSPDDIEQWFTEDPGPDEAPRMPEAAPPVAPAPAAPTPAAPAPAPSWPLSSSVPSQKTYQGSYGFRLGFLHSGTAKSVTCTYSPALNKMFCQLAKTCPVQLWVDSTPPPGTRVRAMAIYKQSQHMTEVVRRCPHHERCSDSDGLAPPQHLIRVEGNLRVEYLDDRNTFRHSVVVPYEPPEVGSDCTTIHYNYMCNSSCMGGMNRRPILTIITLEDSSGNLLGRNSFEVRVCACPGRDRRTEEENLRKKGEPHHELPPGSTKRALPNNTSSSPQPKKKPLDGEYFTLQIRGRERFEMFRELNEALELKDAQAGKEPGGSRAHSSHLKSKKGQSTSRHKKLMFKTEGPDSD

With `CCCCc1oc2ccccc2c1C(=O)c1cc(I)c(OCCN(CC)CC)c(I)c1`, the AC50 (as a rule, the concentration giving half of the maximal activity seen) in assay [1] was 67.7 µM (active); in [2] it was 70.5 µM (active); in assay [3] it was 55.3 µM (active); in assay [7], 68.7 µM (active); in [8], 66.8 µM (active); in assay [9] it was 57 µM (active). Further, the AC50 was 59.9 µM (active) in assay [11]; 32.3 µM (active) and 51.8 µM (active) in [13]; 64.9 µM (active) in assay [17]. The call in assay [4], in [5], in assay [6], in [10], in assay [11] and in [12] was inactive. Also, the outcome in [13], in assay [14], in assay [15], in assay [16], in assay [17] and in assay [18] was inactive. In addition, the outcome in assay [19] was inactive.
Take `CCCCCc1ccc(O)cc1`: the outcome in assay [10] was inactive.
As to `c1cc[nH]c1`, in [10], the outcome was inactive.
Consider `COC(O)c1ccccc1` (centres undefined), for which, in [10], the compound was called inactive.
Turning to `N=C(N)c1ccc(OCCCCCOc2ccc(C(=N)N)cc2)cc1`, the concentration at half-maximal activity (AC50) is 3.57 µM (active) in assay [1]; 12.6 µM (active) in assay [2]; 11 µM (active) in assay [3]; 69.8 µM (active) in assay [4]; 43.8 µM (active) in assay [5]; 30.5 µM (active) in [6]. Moreover, the AC50 was 8.04 µM (active) in assay [7] and 12 µM (active) in [9]. For the same compound, the result in assay [10], in assay [18] and in assay [19] was inactive.
As for `Cc1ccccc1OCC(=O)O`, in assay [10], the call was inactive.
As to `CCCCCCCCCCCC(=O)O`, the result in assay [10] was inactive.
On to `CCCCCCCCCCCCOS(=O)(=O)O`, for which the values for the AC50 in assay [2], in assay [4] and in assay [7] were 80.2 µM (active), 80.9 µM (active) and 80.5 µM (active), respectively. Also, the call in assay [3], in assay [5], in assay [6], in assay [9], in [18] and in [19] was inactive.
In the case of `CCCCC=O`, the compound was called inactive in assay [1], in [2], in assay [3], in [4], in [5] and in [6]. Moreover, the result in [7], in assay [9], in assay [10] and in [18] was inactive. Also, the AC50 in assay [19] was 45.3 µM (active).
`CS(=O)(=O)c1ccc([C@@H](CC2CCCC2)C(=O)Nc2cnccn2)cc1Cl`: the AC50 was 84 µM (active) in assay [1]; 94.3 µM (active) in assay [2]; 74.1 µM (active) in [4]; 63.5 µM (active) in assay [7]; 61.3 µM (active) in assay [8]. In addition, the result in assay [3], in [5], in assay [6], in [18] and in [19] was inactive.
Take `Cc1[nH]nc2c1N=C(c1ccccc1Cl)c1cc([N+](=O)[O-])ccc1N2`: the AC50 was 7.93 µM (active) in [1]; 28.3 µM (active) in assay [2]; 50 µM (active) in assay [3]; 1.74 µM (active) in [4]; 2.38 µM (active) in assay [5]; 12.4 µM (active) in assay [6]. Also, the AC50 was 8.84 µM (active) in [7] and 61.4 µM (active) in assay [9]. For the same compound, the compound was called inactive in assay [10], in assay [18] and in [19].
